Screening data deposited in PubChem BioAssay by National Center for Advancing Translational Sciences (NCATS).
Pf Dd2 inh – inhibitors of Plasmodium falciparum Dd2 growth | P. falciparum Dd2 growth, SYBR Green, 72 h | Potency, µM (doses to about 28.9 µM), for the others: at the highest dose activity, negative = inhibition, actives largely listed as inhibitors | 120,000 tested, 4.3% active | AID 1347417; active means well fitted inhibition curve with a large enough effect;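 further: plate controls were DMSO vehicle for no effect and reference drug for full effect; nearly all actives have a fitted effect of over 65% in size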
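Readout: SYBR Green fluorescence, 485 nm excitation, 535 nm emission, after ~16 h lysis at 37C. Before that, Dd2-infected red cells (2.5% hematocrit) grew 72 h with compound, 29 uM top final concentration.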
Numbers without * were called inactive; i = inactive; [ ] = dose if it differs, or a comment. Only a selection was taken, and hits are over-represented in it overall. Potency means the concentration at half of the fitted maximal effect.

SMILES	Pf Dd2 inh
COc1ccc(-c2cn3c(n2)sc2cc(C(=O)NCCCN4CCN(C)CC4)ccc23)cc1	2.51µM*
O=C(NC1CCCCC1)[C@@H]1C[C@@H](O)CN1C1CCN(C(=O)c2nccc3ccccc23)CC1	-25.2%
COC(=O)CCNC(=O)C1c2ccccc2C(=O)N(CC(C)C)C12CCCCC2 (stereo not drawn)	-15.8%
CCOC(=O)C1CCCN(c2c(C(=O)c3ccc(C)cc3)cnc3ccc(OCC)cc23)C1 (stereo not drawn)	11.2µM*
COc1ccccc1-c1nnc([C@H]2CCN(C(C)=O)C2)o1	-18.3%[44.1 µM]
COc1ccc(C(=O)N2CCOCC(O)(CN3CCCC3)C2)c(OC)c1 (stereo not drawn)	10.2%
CC(=O)N1CCCc2cc(S(=O)(=O)N3CCC(C(=O)Nc4c(C)cccc4C)CC3)ccc21	-8.9%
COc1ccc(CC(=O)Nc2ccc([C@@H](O)[C@H]3COCC(=O)N3Cc3ccccc3F)cc2)cc1	-6.2%
CN(C)[C@@H]1[C@@H](NC(=O)c2cc(=O)n(-c3ccccc3)[nH]2)[C@H]2CCO[C@H]21	-23.2%
O=C(NCCCN1CCN(c2ccccc2)CC1)c1ccc2nc(CCc3ccccc3)oc2c1	7.94µM*
COc1cccc(CNC(=O)Cn2c(N3CCc4ccccc4C3)nc(C)cc2=O)c1	-20.0%
COc1ccc(C2(C(=O)N(C)Cc3ccc(F)cc3)CCOCC2)cc1	3.5%
O=C(c1ccc(Cl)cc1)N1CC2(CCN(Cc3ccc(Cl)cc3)CC2)Cc2ccccc21	12.6µM*
O=C(Nc1cc(F)ccc1F)N1CC(c2nnc(-c3ccncc3)o2)C2(CCOCC2)C1 (stereo not drawn)	-9.2%
COc1cc(-c2n[nH]c(=O)n2CCC(=O)O)ccc1O	-1.9%
CCN1CCN(Cc2cn(-c3ccccc3F)nc2-c2cc(C)sc2C)CC1	11.2µM*
COc1ccccc1NC(=O)Nc1ccc(-c2nnc3n2CCCC3)cc1	3.98µM*
COc1cccc(-c2cc3c(ccn3CC3CCN(C)CC3)c(N3CCOCC3)n2)c1	6.31µM*
O=C(CC1COCCN1)N(Cc1cccnc1)Cc1cccnc1 (stereo not drawn)	4.5%
COc1ccc(N2CCN(CC(O)COc3ccc(C)c(C)c3)CC2)cc1 (stereo not drawn)	22.8%
CCCNC(=O)C1c2ccccc2C(=O)N(CCOC)C12CCCCC2 (stereo not drawn)	0.0%
COCC1CN(C(C)=O)CC12CCN(S(=O)(=O)c1cnc[nH]1)CC2 (stereo not drawn)	-8.6%
CCc1cc(C(=O)Nc2cnn(Cc3ccccc3C)c2)no1	0.2%
CNC(=O)[C@@H]1CN(C(=O)Cc2cc(C)no2)C[C@H]1COC	5.7%
COCCCNC(=O)N1CCCCCNC(=O)[C@@H]2CCCC[C@@H]21	-10.9%
SMILES	Pf Dd2 inh
O=C(NCc1csc(-c2cnccn2)n1)[C@H]1CCC[C@H](O)C1	-10.8%
O=c1c2c(n(Cc3ccccc3)n1-c1ccccc1)CN(Cc1ccc3[nH]ccc3c1)CC2	3.16µM*
Cc1c(Cl)cccc1-n1ncc(C(=O)N2CCN(C)CC2)c1C1CCN(C(=O)OC(C)(C)C)CC1	-10.4%
O=C(O)c1ccc(-c2ncc3cnc(C4=CCOCC4)cn23)cc1	-18.2%[44.1 µM]
OCC1CN(c2ncccn2)CC12CCNCC2 (stereo not drawn)	37.7%
c1cc(-c2cc(-c3cn[nH]c3)c3cncn3c2)cc(N2CCOCC2)c1	-15.3%[44.1 µM]
c1ccc(CCCNc2ncncc2-c2nc(-c3ccccc3)no2)cc1	i
CCOCc1nc(C2CCCN(C(=O)c3ccc(OC)cc3OC)C2)no1 (stereo not drawn)	i
CCCCS(=O)(=O)c1nc(-c2ccc(Br)cc2)cc(-c2ccccc2)c1C#N	5.01µM*
CCCn1cc(C2CCN(S(=O)(=O)c3ccccc3Cl)CC2)c2ccccc21	-1.3%
Cc1ccc(OCc2nc(C3CN(C(=O)c4cc5ccccc5[nH]4)C3)no2)cc1	-1.7%
Cn1cccc1CN1CCCC(COc2ccccc2C(=O)N2CCCCC2)C1 (stereo not drawn)	i
Cc1ccccc1Cn1c(SCc2ccc(C(=O)NCCc3ccccc3)cc2)nc2ccncc21	7.08µM*
COc1ccc(CNC(=O)c2cc(-c3ccc(Br)s3)nc3ccccc23)cc1	232.4%[5.79 µM]
CCOC(=O)c1cnc2c(C)cccc2c1Nc1ccc(OC(C)C)cc1	-29.8%
CN(C)CCCNC(=O)C[C@H]1NC(=O)c2ccccc2NC1=O	4.1%
COc1cc(C)ccc1OCCSc1nc(-c2cccc(C)c2)nc2cc(=O)[nH]n12	-1.1%
O=C(c1ccc2c(c1)N(Cc1ccc(F)cc1Cl)C(=O)c1ccccc1S2)N1CCC2(CC1)OCCO2	i
CNC(=O)[C@@H]1C[C@H](Oc2cccnc2)CN1C(=O)Cn1nc(C)cc1C	13.9%
O=C(O)Cn1ccc2cc(OCCc3cccc(-c4ccc(F)cc4F)c3)cnc21	i
CCCCN1C(=O)[C@@H]2C[C@@H](O)CN2C2(CN(Cc3cccs3)C2)C1=O	-9.4%[44.1 µM]
O=C(c1cccc(Cl)c1)N1CCN(C2CCN(CCc3ccccc3)C2=O)CC1 (stereo not drawn)	i
COc1cccc(CNC(=O)[C@@H]2C[C@@H](O)CN2C2CCN(C(=O)c3cccc(OC)c3)CC2)c1	-10.8%
